Screening data (PubChem)
D1 potentiator – Potentiators of Human D1 Dopamine Receptor: qHTS; HEK293 TREx D1 cells, calcium flux, dopamine EC20 potentiation; D(1A) dopamine receptor (Homo sapiens), P21728; AID 504651, 2011; potentiation, % at 10 µM; 0.036% of 360,000 active; in the data active = potentiation above about 30%; also: 0% is about no effect
TRHR PAM – qHTS for Small Molecule Agonists and Allosteric Enhancers of Human TRH Receptor: Primary Screen for Enhancers; Thyrotropin-releasing hormone receptor (Homo sapiens), P34981; TRHR cells, fluo-8 calcium fluorescence, EC20 TRH enhancement; enhancement, % at 2 µM; 0.66% of 360,000 active; in the data active = enhancement above about 30%; also: 0% is about no effect
Target sequence (P34981 whole entry, looked up): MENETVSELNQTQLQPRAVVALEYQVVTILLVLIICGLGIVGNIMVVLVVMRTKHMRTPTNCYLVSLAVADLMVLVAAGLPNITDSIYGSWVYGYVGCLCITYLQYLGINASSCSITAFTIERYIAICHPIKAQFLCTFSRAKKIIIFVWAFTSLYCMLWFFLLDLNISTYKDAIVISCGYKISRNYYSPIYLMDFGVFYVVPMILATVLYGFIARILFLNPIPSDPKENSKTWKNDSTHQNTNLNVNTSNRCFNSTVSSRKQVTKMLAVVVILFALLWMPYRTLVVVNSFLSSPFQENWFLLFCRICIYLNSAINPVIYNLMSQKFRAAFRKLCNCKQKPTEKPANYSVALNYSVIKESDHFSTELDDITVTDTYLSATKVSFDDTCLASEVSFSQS
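Enhancer read-out: after compound pinning and an initial kinetic agonist-mode read, an EC20 of TRH (10 nM final) was injected and fluo-8 calcium signal (Ex 480/Em 530) followed at 1 s/cycle for 100 cycles in TRHR-expressing cells.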
TRHR agonist – qHTS for Small Molecule Agonists and Allosteric Enhancers of Human TRH Receptor: Primary Screen for Agonists; Thyrotropin-releasing hormone receptor (Homo sapiens), P34981; activation, % at 2 µM; TRHR cells, calcium flux fluo-8, FDSS agonist mode; 0.18% of 360,000 active; also: 0% is about no effect
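Steps: seed TRHR cells overnight; add fluo-8 no-wash Ca dye, RT 30 min–1.5 h; record 10 s baseline; pin-transfer compounds; monitor fluorescence 1 cycle/s for the agonist window. Calcium increases flag candidate agonists.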
D1 antagonist – Antagonist of Human D 1 Dopamine Receptor: qHTS; D(1A) dopamine receptor (Homo sapiens), P21728; HEK293 TREx D1 cells, calcium flux, dopamine EC80; active compounds read low; activity change, negative = inhibition, % at 10 µM; 3.2% of 360,000 active; in the data active = activity change below about -30%; also: % is scaled to controls: 0 for no effect and ±100 for the full control effect
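Tetracycline-induced HEK293 Trex D1 cells, force-coupled to calcium, dye-loaded; compounds added and read 180 s, then EC80 dopamine added and calcium flux tracked kinetically another 180 s.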
D1 agonist – Allosteric Agonists of the Human D1 Dopamine Receptor: qHTS. D(1A) dopamine receptor (Homo sapiens), P21728. HEK293 T-REx D1 cells, calcium flux, agonist mode. activation, % at 2 µM. 1% of 360,000 active. AID 504660, 2011; also: 0% is about no effect
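Agonism was scored from calcium flux recorded over 180 s (1 read/s) after pintool compound addition, following a 10-cycle baseline. Cells were inducible force-coupled HEK293 TREx D1, plated overnight at 30 C and loaded with no-wash calcium dye.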
An asterisk follows results filed as active; x = no result given. Rows were chosen to be rich in hits. Some 4.6% of all compounds tested hit in one or more screens of this group. Rule as the data show it, unless noted: active = activation above about 30%; inactive = the rest.

SMILES	D1 potentiator	TRHR PAM	TRHR agonist	D1 antagonist	D1 agonist
COc1ccc(/C=C/C2=CCN(C)CC2)cc1	-7.2	2.3	1.8	-9.9	5.2
COc1ccccc1OP(=O)(Nc1ccc(Br)cc1)Oc1ccccc1OC	-4.5	5.9	0.5	-46.6*	5.7
Cc1ccc(Cn2nnnc2CN2CCC(n3nnc4cc(C)ccc43)CC2)cc1	-4.2	-0.7	-0.6	-28.0	0.3
COc1ccc(OC)c(NP(=O)(Oc2ccccc2)Oc2ccccc2)c1	3.0	30.2*	0.1	12.1	1.1
CCSc1nnc(NC(=O)c2cccn(Cc3ccccc3Cl)c2=O)s1	-3.9	-0.2	-0.1	-3.0	0.9
CCN(CC)C(=O)c1ccc(NC(=O)Cn2nc(-c3ccc(C)cc3)c3ccccc3c2=O)cc1	-0.6	16.1	0.0	-0.5	-1.9
COC(=O)C1=C(c2ccc(F)cc2OCc2ccccc2)C[C@@H]2CC[C@H]1N2C(=O)NC1Cc2ccccc2C1	-3.8	-5.8	0.5	-31.3*	1.6
CCN(CC(=O)Nc1ccc(NC(C)=O)cc1)C(=O)CSC(c1ccccc1)c1ccccc1	-3.3	3.2	-0.5	-14.9	44.5*
CN1CCN(c2ccc(S(C)(=O)=O)cc2[N+](=O)[O-])CC1	5.3	-15.5	0.1	4.8	3.4
O=C(c1ccc2c(c1)N(Cc1ccc(F)cc1Cl)C(=O)c1ccccc1S2)N1CCC2(CC1)OCCO2	-1.2	-4.8	0.2	-5.7	-0.7
O=C1CC(c2c(F)cccc2Cl)c2c(c3ccccc3oc2=O)O1 (centres undefined)	-2.2	1.2	0.5	-0.2	-0.4
COc1ccccc1N=Cc1c(O)n(C)c(=O)n(C)c1=O	0.1	-1.1	-0.5	-35.4*	2.2
C/C(=N\N1CCCCCC1)c1c(O)n(-c2ccc(Cl)cc2)c(=O)[nH]c1=O	-3.5	7.3	-1.4	0.1	2.9
CCn1c(O)c(C=Nc2cc(Cl)ccc2Cl)c(=O)n(CC)c1=O	-4.3	-4.1	-0.7	5.7	1.5
Cc1cc(-n2c(/C=C/c3cccs3)nc3ccccc3c2=O)ccc1Br	-0.9	0.6	-0.3	-31.8*	-0.2
O=C(Nc1cccc(C(F)(F)F)c1)OC1CN2CCC1CC2 (centres undefined)	-3.6	9.6	2.6	6.4	16.5
O=C(COc1ccc(Cl)cc1Cl)N1CCN(C/C=C/c2ccccc2)CC1	0.8	-6.4	4.0	17.3	6.2
COc1ccc2nc3oc(C(=O)N4CCC5(CC4)OCCO5)cc3cc2c1	2.2	14.8	-0.5	10.8	-0.5
Cc1ccc(C)c(C2(O)CC(C)N(C)CC2C)c1 (centres undefined)	-5.5	1.3	1.1	-46.0*	1.3
Cc1ccc2c(c1)[C@@H]1CN(C)CC[C@@H]1N2C(=O)Nc1cccc(C(F)(F)F)c1	-27.1	3.1	2.5	-51.6*	19.7
CCCC1=Nc2cc(C(=O)NCCCN(CC)CC)ccc2Sc2ccccc21	-3.0	3.3	1.8	11.3	20.2
COC(=O)C(O)(c1ccc(NC(=S)NC(=O)c2ccc(Cl)cc2Cl)c(C)c1)C(F)(F)F (centres undefined)	-11.8	-0.4	3.1	-51.9*	45.9*
Cc1ccccc1-n1c(-c2ccc([N+](=O)[O-])cc2)nc2ccccc2c1=O	0.8	-8.4	-0.5	5.7	-0.8
O=C(Nc1ccc2c(c1)OCCO2)c1cccn(Cc2cccc(F)c2)c1=O	1.9	0.1	0.1	x	1.4
CCOC(=O)C(O)(c1ccc(NC(=S)NC(=O)c2ccc(Cl)cc2Cl)c(C)c1)C(F)(F)F (centres undefined)	-10.0	1.9	6.6	-34.6*	54.2*
SMILES	D1 potentiator	TRHR PAM	TRHR agonist	D1 antagonist	D1 agonist
CN1CCN(c2ccc([N+](=O)[O-])c(NCc3ccco3)c2)CC1	-5.7	4.1	-0.1	-31.2*	0.2
COCCN1C(=O)NC(=O)/C(=C\c2ccc(Br)cc2)C1=O	-5.9	-0.3	0.5	-54.8*	4.3
Cn1c2ccccc2c2cnn(CC(=O)N3CCC4(CC3)OCCO4)c(=O)c21	-1.1	-4.7	0.1	-31.5*	-0.1
CN1CCN(c2nc(N)c(Br)c(Cl)n2)CC1	-2.4	-4.6	2.3	-33.9*	3.8
O=C(c1ccc(N2CC3CC(C2)c2cccc(=O)n2C3)c([N+](=O)[O-])c1)N1CCCCC1 (centres undefined)	0.1	-1.4	-0.7	-53.1*	1.0
COC(=O)C1=C(c2cccc(OCc3ccccc3)c2)C[C@@H]2CC[C@H]1N2C(=O)NCc1cccc(C(F)(F)F)c1	-6.8	-4.3	0.7	x	8.0
CC(C)(C)c1cc([N+](=O)[O-])cc(C(C)(C)C)c1O	-7.6	-13.0	4.0	-35.9*	34.2*
O=C(COc1ccccc1[N+](=O)[O-])N1CCN(CCc2ccccn2)CC1	-0.7	-13.2	0.4	2.3	-0.4
CCCCn1c(N)c(C(=O)OCC2CCCO2)c2nc3ccccc3nc21 (centres undefined)	8.8	-5.7	-1.4	11.7	1.6
Brc1ccc(Oc2ccc(Br)cc2Br)c(Br)c1	-3.3	1.4	0.7	x	4.9
O=c1[nH]c(=S)n(-c2ccc(Cl)cc2)c(O)c1C=Nc1ccc(N2CCOCC2)cc1	-6.0	32.7*	12.8	2.5	41.6*
COC(=O)C1=C(c2cccc(OCc3ccccc3)c2)C[C@@H]2CC[C@H]1N2C(=O)NCc1ccc(OC)cc1	41.1*	0.9	0.6	5.2	2.8
C=CCN1C(=O)NC(=O)/C(=C/C=C/c2ccccc2)C1=O	-11.1	-4.7	0.7	-34.1*	2.7
Cc1[nH]c2ccccc2c1CCNCc1ccco1	-2.7	2.1	1.3	-40.7*	10.9
CCc1nc(SC)ncc1C(=O)Nc1ccc(Cl)cc1C(=O)c1ccccc1	6.6	-0.5	-0.4	16.9	1.5
COc1ccc(Br)cc1C1SCC(=O)Nc2c1c(C)nn2-c1ccccc1C (centres undefined)	-0.8	-4.5	0.1	-10.9	3.6
COc1ccc2c(c1O)-c1c(OC)c(OC)cc3c1[C@H](C2)N(C)CC3	-6.3	2.3	0.2	-62.7*	-0.3
CC(C(=O)N1CCC2(CC1)OCCO2)C1Sc2ccccc2NC1=O (centres undefined)	-4.9	35.1*	0.0	-12.7	-0.4
O=C(c1ccc(N2CC3CC(C2)c2cccc(=O)n2C3)c([N+](=O)[O-])c1)N1CCCC1 (centres undefined)	-2.5	6.1	0.6	-35.2*	3.5
C/C(=N\N1CCCCCC1)c1c(O)n(-c2ccc(C)cc2)c(=O)[nH]c1=O	-4.2	1.8	-0.2	-40.3*	3.4
